CYP2C9 act – increases human cytochrome P450 2C9 activity; P11712; recombinant CYP2C9, luciferin-H conversion, luminescence; active compounds read high; factor 1 = untreated enzyme, 0 = blocked; activation factor at 5 µM; 1.4% of 96,000 active;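 active = activation factor of 2 or more for CYP2C9 at a 5 µM dose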
Target sequence (P11712 whole entry, looked up): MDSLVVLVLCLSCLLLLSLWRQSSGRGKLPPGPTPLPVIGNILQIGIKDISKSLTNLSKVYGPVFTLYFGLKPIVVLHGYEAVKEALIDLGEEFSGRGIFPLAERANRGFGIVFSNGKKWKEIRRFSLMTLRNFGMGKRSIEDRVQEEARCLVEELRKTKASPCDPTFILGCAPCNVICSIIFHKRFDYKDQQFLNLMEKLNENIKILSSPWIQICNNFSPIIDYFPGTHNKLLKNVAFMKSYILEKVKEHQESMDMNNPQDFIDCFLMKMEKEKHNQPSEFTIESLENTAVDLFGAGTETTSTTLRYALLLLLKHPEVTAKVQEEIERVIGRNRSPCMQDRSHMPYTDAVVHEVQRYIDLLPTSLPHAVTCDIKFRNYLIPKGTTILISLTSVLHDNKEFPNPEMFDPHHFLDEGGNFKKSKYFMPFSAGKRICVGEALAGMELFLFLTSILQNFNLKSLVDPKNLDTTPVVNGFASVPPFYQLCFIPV
CYP2C19 activ – activators of human cytochrome P450 2C19 | 96,000 tested, under 10 active | recombinant CYP2C19, luciferin-H EGE luminescence; active compounds read high; 0 = fully inhibited enzyme, 1 = untreated enzyme | AID 1025 | activation factor at 5 µM | P33261;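 active = activation factor of at least 2 at 5 µM in the primary screen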
CYP2C19 inh – blocks human cytochrome P450 2C19. inhibition, % at 5 µM. P33261. 21% of 96,000 active. CYP2C19 Supersomes, luciferin-H EGE luminescence, 30 min;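 active = CYP2C19 inhibition above a set limit at 5 µM in the primary screen, cut at about 50% in these data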
CYP2C9 inhib – human CYP2C9 inhibition. P11712. CYP2C9 Supersomes, luciferin-H conversion, luminescence. inhibition, % at 5 µM. 20% of 96,000 active. AID 777;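 active = blocking of liver enzyme CYP2C9 beyond about 50% at 5 µM, limit read from the data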
Numbers stand for hits. The list is a sample of the results.

For CSc1nsc(SCc2ccc(F)cc2)n1 the results were CYP2C9 act inactive, CYP2C19 activ inactive, CYP2C19 inh 79 and CYP2C9 inhib inactive.
`CCOc1ccc(C(=O)c2ccncc2)cc1` gave CYP2C9 act inactive, CYP2C19 activ inactive, CYP2C19 inh 87 and CYP2C9 inhib 75.
COC(=O)c1c[nH]n2c(=O)cc(C)nc12 was read as CYP2C9 act inactive, CYP2C19 activ inactive, CYP2C19 inh inactive and CYP2C9 inhib inactive.
For COc1ccc(S(=O)(=O)N(CCc2ccccc2)CC(=O)O)cc1OC the results were CYP2C9 act inactive, CYP2C19 activ inactive, CYP2C19 inh inactive and CYP2C9 inhib inactive.
For CCCNC1=C(C)C(=O)CC1 the results were CYP2C9 act inactive, CYP2C19 activ inactive, CYP2C19 inh inactive and CYP2C9 inhib inactive.
CCc1cccc(NC(=O)Cn2cccc2)c1 was read as CYP2C9 act 2, CYP2C19 activ inactive, CYP2C19 inh inactive and CYP2C9 inhib inactive.
Screening CC(C)CCN1CC(C(=O)NCCC2=CCCCC2)CC1=O (stereo not given) returned CYP2C9 act inactive, CYP2C19 activ inactive, CYP2C19 inh inactive and CYP2C9 inhib inactive.
For Cc1nc(SCCO)c2oc3ccccc3c2n1 the results were CYP2C9 act inactive, CYP2C19 activ inactive, CYP2C19 inh inactive and CYP2C9 inhib inactive.
Cc1cc(NC(=O)CSc2nc3ccccc3c(=O)n2-c2ccccc2)no1 was read as CYP2C9 act inactive, CYP2C19 activ inactive, CYP2C19 inh inactive and CYP2C9 inhib inactive.
`Fc1ccc(-c2noc(C3CCN(Cc4cccnc4)CC3)n2)cc1` gave CYP2C9 act inactive, CYP2C19 activ inactive, CYP2C19 inh inactive and CYP2C9 inhib inactive.
CC(=O)Nc1nonc1NC(=O)CSc1nc2ccccc2o1 was read as CYP2C9 act inactive, CYP2C19 activ inactive, CYP2C19 inh 53 and CYP2C9 inhib inactive.
CC1CCCCN1S(=O)(=O)c1ccc(C(=O)Nc2nnc(-c3ccccc3Cl)o2)cc1 (stereo not given) was read as CYP2C9 act inactive, CYP2C19 activ inactive, CYP2C19 inh inactive and CYP2C9 inhib inactive.
CCSc1nnc(NC(=O)CSc2nnc(-c3c[nH]c4ccccc34)n2CC)s1 was read as CYP2C9 act inactive, CYP2C19 activ inactive, CYP2C19 inh inactive and CYP2C9 inhib inactive.
For Cn1ncc2c(Nc3ccc(-c4ccccc4)cc3)ncnc21 the results were CYP2C9 act inactive, CYP2C19 activ inactive, CYP2C19 inh inactive and CYP2C9 inhib inactive.
For CC(C)N(Cc1nc(-c2ccc(Cl)cc2)no1)C(=O)CCCN1C(=O)c2ccccc2C1=O the results were CYP2C9 act inactive, CYP2C19 activ inactive, CYP2C19 inh 88 and CYP2C9 inhib 86.
`Cc1cccc(N2CCN(C(c3cccs3)c3nnnn3C(C)(C)C)CC2)c1C` (stereo not given) gave CYP2C9 act inactive, CYP2C19 activ inactive, CYP2C19 inh inactive and CYP2C9 inhib 53.6.
`COC(=O)c1cccc(OCC(O)Cn2cnc3cc(C)c(C)cc32)c1` (stereo not given) gave CYP2C9 act inactive, CYP2C19 activ inactive, CYP2C19 inh inactive and CYP2C9 inhib inactive.
`CSc1nc(C)cc(SCC(=O)Nc2ccccc2)n1` gave CYP2C9 act inactive, CYP2C19 activ inactive, CYP2C19 inh 90 and CYP2C9 inhib 67.
Screening O=C(Nc1ccc(-c2nc3ccccc3o2)cc1)c1ccc2c(c1)OCO2 returned CYP2C9 act inactive, CYP2C19 activ inactive, CYP2C19 inh inactive and CYP2C9 inhib inactive.
Screening CCOc1ccc(N(C(C)C(=O)NC(C)CC)S(C)(=O)=O)cc1 (stereo not given) returned CYP2C9 act inactive, CYP2C19 activ inactive, CYP2C19 inh inactive and CYP2C9 inhib inactive.
For Cc1ccc(-n2c(C)cc(C3N=C(N)Nc4nc5ccccc5n43)c2C)c(C)c1 (stereo not given) the results were CYP2C9 act inactive, CYP2C19 activ inactive, CYP2C19 inh 61 and CYP2C9 inhib 77.
O=C(CNC(=O)c1ccco1)NCC(=O)OCc1cccc(Cl)c1 was read as CYP2C9 act inactive, CYP2C19 activ inactive, CYP2C19 inh inactive and CYP2C9 inhib inactive.
Screening CC(C)COc1ccc(CNC(=S)N/N=C/c2ccc([N+](=O)[O-])cc2)cc1 returned CYP2C9 act inactive, CYP2C19 activ inactive, CYP2C19 inh inactive and CYP2C9 inhib 80.
`O=C(COc1ccc(/C=N/NC(=O)c2cc3ccccc3o2)cc1Br)Nc1ccccc1` gave CYP2C9 act inactive, CYP2C19 activ inactive, CYP2C19 inh inactive and CYP2C9 inhib inactive.
Screening COC(=O)c1sc(N)c(C(=O)OC)c1COC(=O)c1c(C)noc1C returned CYP2C9 act inactive, CYP2C19 activ inactive, CYP2C19 inh 96 and CYP2C9 inhib 97.
Screening COC(=O)c1sc(NC(=O)CSc2nnnn2-c2ccc(C)cc2C)nc1C returned CYP2C9 act inactive, CYP2C19 activ inactive, CYP2C19 inh inactive and CYP2C9 inhib inactive.

Screens from PubChem BioAssay.
